Source: PubChem BioAssay (NCATS)
Results filed as inconclusive are left out. The source made the active and inactive calls. Unless noted, calls follow the shape of the dose curve; as a rule, active = well fitted curve in the direction sought with a large enough effect; inconclusive = small, poorly fitted or top-dose-only effect, or another doubt; inactive = no such curve, though single readings can be large; an effect the other way counts as inactive or inconclusive.

target: RecQ-like DNA helicase BLM (Homo sapiens) (UniProt P54132); test: qHTS Validation Assay for Inhibitors of Bloom's syndrome helicase (BLM) (AID 2364); settings: BLM helicase DNA unwinding, fluorescence, in vitro; series mostly up to 57.1 µM; activity change, negative = inhibition: at the top concentration;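 also: plate controls were DMSO vehicle for no effect and enzyme-free control for full effect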
Outline: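 Forked 20-bp duplex substrate (200 nM, TAMRA/BHQ-2) plus 2 mM ATP added after 15 min compound preincubation with 50 nM enzyme, pH 8.0, poly(dI-dC) 2.5 ug/ml. Strand separation followed by fluorescence (525/598 nm) over 2 h, normalized to enzyme-free and DMSO controls.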

RecQ-like DNA helicase BLM (Homo sapiens), sequence (P54132 whole entry, looked up): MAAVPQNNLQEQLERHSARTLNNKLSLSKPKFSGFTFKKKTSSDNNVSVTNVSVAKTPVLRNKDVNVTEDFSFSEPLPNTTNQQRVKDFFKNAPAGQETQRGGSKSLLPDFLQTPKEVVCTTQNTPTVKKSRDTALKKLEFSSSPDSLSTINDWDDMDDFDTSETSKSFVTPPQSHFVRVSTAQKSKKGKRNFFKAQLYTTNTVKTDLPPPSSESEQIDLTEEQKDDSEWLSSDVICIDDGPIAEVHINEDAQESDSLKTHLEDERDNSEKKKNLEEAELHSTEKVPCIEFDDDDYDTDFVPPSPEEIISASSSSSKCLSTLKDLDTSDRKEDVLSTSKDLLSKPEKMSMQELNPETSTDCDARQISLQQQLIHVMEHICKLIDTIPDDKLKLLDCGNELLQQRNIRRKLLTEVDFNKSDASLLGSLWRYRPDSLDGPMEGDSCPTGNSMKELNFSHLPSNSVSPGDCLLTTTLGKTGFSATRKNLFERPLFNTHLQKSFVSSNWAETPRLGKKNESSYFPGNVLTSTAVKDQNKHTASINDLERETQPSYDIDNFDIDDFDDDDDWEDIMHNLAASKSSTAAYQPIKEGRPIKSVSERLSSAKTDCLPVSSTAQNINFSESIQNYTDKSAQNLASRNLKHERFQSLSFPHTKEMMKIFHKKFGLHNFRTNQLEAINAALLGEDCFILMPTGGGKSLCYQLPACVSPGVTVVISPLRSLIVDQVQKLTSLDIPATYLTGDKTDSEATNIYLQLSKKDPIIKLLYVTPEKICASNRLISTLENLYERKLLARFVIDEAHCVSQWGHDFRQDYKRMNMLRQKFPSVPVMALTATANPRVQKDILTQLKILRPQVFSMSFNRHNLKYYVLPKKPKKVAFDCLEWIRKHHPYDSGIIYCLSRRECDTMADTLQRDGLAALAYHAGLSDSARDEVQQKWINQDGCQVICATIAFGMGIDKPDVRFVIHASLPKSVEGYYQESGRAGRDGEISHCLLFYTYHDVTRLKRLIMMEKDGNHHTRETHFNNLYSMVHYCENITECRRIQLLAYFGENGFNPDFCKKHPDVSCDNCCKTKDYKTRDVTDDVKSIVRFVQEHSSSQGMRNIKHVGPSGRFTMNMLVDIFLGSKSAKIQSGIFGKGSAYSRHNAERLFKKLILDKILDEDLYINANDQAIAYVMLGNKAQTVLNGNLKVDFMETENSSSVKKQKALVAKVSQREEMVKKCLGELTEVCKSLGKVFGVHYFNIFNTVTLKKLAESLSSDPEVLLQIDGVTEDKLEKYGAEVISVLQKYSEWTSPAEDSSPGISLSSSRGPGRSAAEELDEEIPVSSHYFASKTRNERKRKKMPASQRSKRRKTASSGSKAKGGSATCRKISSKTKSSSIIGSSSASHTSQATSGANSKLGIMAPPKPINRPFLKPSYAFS

Structure (SMILES)	activity change, negative = inhibition
NC(N)=N/N=C/c1c(Cl)cccc1Cl	13.5% (inactive)
CC(N)C(=O)OC(C)(C)Cc1ccc(Cl)cc1 (centres undefined)	-7.21% (inactive)
c1ccc2nc(N3CCNCC3)ccc2c1	-1.08% (inactive)
O=C(O)c1nn(Cc2ccc(Cl)cc2Cl)c2ccccc12	-7.47% (inactive)
NC(N)=NC(=O)c1nc(Cl)c(N)nc1N	54.1% (inactive)

system: not listed separately; test: Cytometric Cell-Based qHTS for Inhibitors of the mTORC1 Signaling Pathway in MEF (Tsc2-/-, p53-/-) Cells (AID 2660); settings: mTORC1 pathway cytometry; series mostly up to 38.3 µM; activity change, negative = inhibition: at the top concentration;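 also: Tsc2 and p53 null MEFs carrying empty vector with compound for 24 h; percent of cells above a phospho-rpS6 to PI ratio cutoff in each well; plate controls were DMSO for no effect and rapamycin for full effect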
Outline: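 Readout: Alexa-488 phospho-rpS6 (Ser235/236) intensity divided by PI intensity, thresholded against 7.5 nM rapamycin wells and reported as % positive cells. PI cell count served as the viability measure. Compound exposure was 24 hrs at 37 degree Celsius.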

Structure (SMILES)	activity change, negative = inhibition
COC(=O)C1=CCCN(C)C1	-1.11% (inactive)
COc1ccc(C(=O)N2CCCC2=O)cc1	6.86% (inactive)
O=C(O)c1nn(Cc2ccc(Cl)cc2Cl)c2ccccc12	-11.1% (inactive)
NC(=O)CN1CCCC1=O	0.347% (inactive)

system: not listed separately; test: High Content Imaging Cell-Based qHTS for Inhibitors of the mTORC1 Signaling Pathway in MEF (Tsc2-/-, p53-/-) Cells (AID 2666); settings: at 38.3 µM (top of the series);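 also: percent of cells scored positive for phospho-rpS6 Ser235/236 immunostaining by imaging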
Outline: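 Cells were plated, dosed with compound after 24 hrs, and incubated another 24 hrs at 37 degree Celsius. Fixed cells were immunostained for phospho-rpS6 Ser235/236 and counterstained, and the normalized signal was scored as % active cells against rapamycin and DMSO controls.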

Structure (SMILES)	outcome
COC(=O)C1=CCCN(C)C1	inactive
COc1ccc(C(=O)N2CCCC2=O)cc1	inactive
O=C(O)c1nn(Cc2ccc(Cl)cc2Cl)c2ccccc12	inactive
NC(=O)CN1CCCC1=O	inactive

system: not listed separately; test: High Content Imaging Cell-Based qHTS for Inhibitors of the mTORC1 Signaling Pathway in MEF Cells (AID 2667); settings: series mostly up to 38.3 µM; activity change, negative = inhibition: at the top concentration;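 also: Tsc2-/- p53-/- MEFs stably re-expressing wild-type Tsc2 exposed 24 h; plate controls were DMSO wells for no effect and rapamycin control wells for full effect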
Outline: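 Immunofluorescence for rpS6 phosphorylation in MEFs of Tsc2-/-, p53-/- background rescued with WT Tsc2. Compound exposure lasted 24 hrs. Inhibition was scored against rapamycin-treated control wells.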

Structure (SMILES)	activity change, negative = inhibition
COC(=O)C1=CCCN(C)C1	-100% (inactive)
COc1ccc(C(=O)N2CCCC2=O)cc1	-100% (inactive)
O=C(O)c1nn(Cc2ccc(Cl)cc2Cl)c2ccccc12	-100% (inactive)
NC(=O)CN1CCCC1=O	-100% (inactive)

system: not listed separately; test: Cytometry Cell-Based qHTS for Inhibitors of the mTORC1 Signaling Pathway in MEF cells (AID 2668); settings: mTORC1 pathway readout; series mostly up to 38.3 µM; activity change, negative = inhibition: at the top concentration; also: potency is read from the fitted curve at half-maximal effect;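 as to activity change, negative = inhibition: Tsc2-/- p53-/- mouse embryonic fibroblasts stably re-expressing wild-type Tsc2; percent cells positive for phospho-rpS6 Ser235/236 relative to propidium iodide stain; plate controls were DMSO wells for no effect and 7.5 nM rapamycin control wells for full effect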
Outline: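 Pathway inhibition in WT Tsc2-rescued Tsc2-/-, p53-/- MEFs is measured as the Alexa-488 phospho-rpS6 to propidium iodide intensity ratio after 24 hrs of compound at 37 degree Celsius. PI-stained cell number gives viability.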

Structure (SMILES)	activity change, negative = inhibition	Potency
COC(=O)C1=CCCN(C)C1	11.2% (inactive)	
COc1ccc(C(=O)N2CCCC2=O)cc1	-3% (inactive)	
O=C(O)c1nn(Cc2ccc(Cl)cc2Cl)c2ccccc12	4.11% (inactive)	
NC(=O)CN1CCCC1=O	1.92% (inactive)	
CC[C@H]1CN2CCc3cc(OC)c(OC)cc3[C@@H]2C[C@@H]1C[C@H]1NCCc2cc(OC)c(OC)cc21		5.21 µM (active)

system: not listed separately; test: Validation screen for inhibitors of Lassa infection (AID 463096; calls by dose curve; also: potency is read from the fitted curve at half-maximal effect; as to activity change, negative = inhibition: % is scaled to controls: 0 for no effect and ±100 for the full control effect); settings: Lassa virus infection, cell-based; series mostly up to 46.1 µM; activity change, negative = inhibition: at the top concentration

Structure (SMILES)	activity change, negative = inhibition	Potency
CCCCNc1cc(C(=O)O)cc(S(N)(=O)=O)c1Oc1ccccc1	-28.3% (inactive)	
CNCCC(Oc1ccccc1OC)c1ccccc1 (centres undefined)	-10.8% (inactive)	
CCCCCCCCC(=O)NCc1ccc(O)c(OC)c1	-32% (inactive)	
C[N+](C)(C)CCCCCCCCCC[N+](C)(C)C	13.7% (inactive)	
NC(N)=N/N=C/c1c(Cl)cccc1Cl	-19.8% (inactive)	
COc1nc(C)nc(Cl)c1NC1=NCCN1	7.52% (inactive)	
CCCCNc1ccc(C(=O)OCCN(C)C)cc1	3.36% (inactive)	
O=C(CCNNC(=O)c1ccncc1)NCc1ccccc1	-1.99% (inactive)	
O=C1CC2(CCCC2)CC(=O)N1CCCCN1CCN(c2ncccn2)CC1	5.16% (inactive)	
CC(N)C(=O)OC(C)(C)Cc1ccc(Cl)cc1 (centres undefined)	18.9% (inactive)	
COC(=O)C1=CCCN(C)C1	1.26% (inactive)	
c1ccc2nc(N3CCNCC3)ccc2c1	49.9% (inactive)	
COc1ccc(C(=O)N2CCCC2=O)cc1	-6.68% (inactive)	
CNC(=O)Oc1ccc2c(c1)[C@]1(C)CCN(C)[C@@H]1N2C	20.9% (inactive)	
C#CCN(C)Cc1ccccc1	4.53% (inactive)	
Cc1cc(C(C)(C)C)cc(C)c1CC1=NCCN1	-37% (inactive)	
O=C(c1ccc(F)cc1)C1CCN(CCn2c(=O)[nH]c3ccccc3c2=O)CC1	-6.91% (inactive)	
Cc1ccc(C(=O)Nc2ccc(S(=O)(=O)O)c3cc(S(=O)(=O)O)cc(S(=O)(=O)O)c23)cc1NC(=O)c1cccc(NC(=O)Nc2cccc(C(=O)Nc3cc(C(=O)Nc4ccc(S(=O)(=O)O)c5cc(S(=O)(=O)O)cc(S(=O)(=O)O)c45)ccc3C)c2)c1	-19.5% (inactive)	
C[C@]12CCC(=O)C=C1CC[C@@H]1[C@@H]2C(=O)C[C@@]2(C)[C@H]1CC[C@]2(O)C(=O)CO	31.1% (inactive)	
Nc1c2c(nc3ccccc13)CCCC2O (centres undefined)	-11.4% (inactive)	
O=C(O)c1nn(Cc2ccc(Cl)cc2Cl)c2ccccc12	38.6% (inactive)	
C[n+]1cc2c3c(ccc2c2ccc4cc5c(cc4c21)OCO5)OCO3		2 µM (active)
NS(=O)(=O)c1cc2c(cc1Cl)NCNS2(=O)=O	-17.8% (inactive)	
NC(=O)CN1CCCC1=O	-1.08% (inactive)	
NC(N)=NC(=O)c1nc(Cl)c(N)nc1N	-1.72% (inactive)	
COC(=O)C1=C(C)NC(C)=C(C(=O)OC)C1c1ccccc1[N+](=O)[O-]	-13.6% (inactive)	
OC(CN1CCC(Cc2ccc(F)cc2)CC1)c1ccc(Cl)cc1 (centres undefined)	-44.7% (inactive)	
CC[C@H]1CN2CCc3cc(OC)c(OC)cc3[C@@H]2C[C@@H]1C[C@H]1NCCc2cc(OC)c(OC)cc21		0.158 µM (active)
Brc1c(NC2=NCCN2)ccc2nccnc12	-32.5% (inactive)	
CN(C)CC[C@@H](c1ccc(Cl)cc1)c1ccccn1	29.3% (inactive)	

system: not listed separately; test: Validation screen for small molecules that induce DNA re-replication in MCF 10A normal breast cells (AID 463097); settings: MCF 10A cells, DNA re-replication phenotype imaging; series mostly up to 46.1 µM; re-replication induction: at the top concentration; also: nearly all actives have a fitted effect of over 60% in size; also: potency is read from the fitted curve at half-maximal effect; as to re-replication induction: 0% is about no effect
Excerpt: NIH Molecular Libraries Probe Production Network [MLPCN]
NIH Chemical Genomics Center [NCGC]
Assay Provider: Melvin DePamphilis, NICHD, NIH
Eukaryotic cells normally restrict genome duplication to once per cell division. When this process is aberrant, DNA re-replication occurs when cells reinitiate DNA replication before the first round of replication is complete. DNA re-replication induces the DNA damage response, arrests cell proliferation, and triggers apoptosis. The cell cycle components cyclin A, Cdt-1, Cdc6 and geminin are critical regulators of this process and their misregulation results in DNA re-replication in normal and cancer cells. To identify compounds that induce re-replication in normal cells, an image-based assay was used to measure DNA content of nuclei, as detected by the fluorescent DNA binding dye, Hoechst. Cell nuclei were imaged by a fluorescence scanning plate imager and compounds that induce DNA re-replication were identified by the increase of nuclei with elevated fluorescence intensity.
For screening, 250 cells in 5 uL/well were dispensed into black clear 1536-well plates (Aurora) using a solenoid-based dispenser. Following transfer of 23 nL compound or DMSO vehicle by a pin tool, the plates were incubated 48 hr at 37 C and 5% CO2. After addition of 1 uL/well Hoescht stain, the plates were incubated 40 min at 37 C, 5% CO2 and total intensity of fluorescent objects (nuclei) were enumerated by an Acumen Explorer Ex3 (TTP LabTech) fluorescence scanning plate imager (405 nm excitation, 500-530 nm emission).
Keywords: NIH Roadmap, MLPCN, MLI, MLSMR, qHTS, NCGC, DNA replication, cancer

Structure (SMILES)	re-replication induction	Potency
CCCCCCCCC(=O)NCc1ccc(O)c(OC)c1	2.23% (inactive)	
CC(N)C(=O)OC(C)(C)Cc1ccc(Cl)cc1 (centres undefined)	7.61% (inactive)	
COC(=O)C1=CCCN(C)C1	4.82% (inactive)	
c1ccc2nc(N3CCNCC3)ccc2c1	-1.46% (inactive)	
COc1ccc(C(=O)N2CCCC2=O)cc1	-3.28% (inactive)	
O=C(O)c1nn(Cc2ccc(Cl)cc2Cl)c2ccccc12	0.164% (inactive)	
NC(=O)CN1CCCC1=O	-8.65% (inactive)	
COC(=O)C1=C(C)NC(C)=C(C(=O)OC)C1c1ccccc1[N+](=O)[O-]		12.6 µM (active)

target: Ubiquitin carboxyl-terminal hydrolase 2 (Homo sapiens) (UniProt O75604); test: qHTS Validation Assay for Inhibitors of Ubiquitin-specific Protease USP2a Using CHOP2 as the Reporter (AID 463106); settings: USP2a cleavage of CHOP2 reporter, enzymatic; series mostly up to 38.3 µM; activity, negative = inhibition: at the top concentration;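 also: plate controls were DMSO for no effect and full inhibition by NEM for full effect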
Outline: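 10nM USP2 core + cpd, 30min RT; add 25nM Ub-CHOP2/25nM substrate; 60min RT; FI 485/531nm. Buffer Tris pH 8.0, CaCl2, BME, CHAPS. Norm. to NEM = 100% inhibition; time-zero read flags fluorescent artifacts.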

Ubiquitin carboxyl-terminal hydrolase 2 (Homo sapiens), sequence (O75604 whole entry, looked up): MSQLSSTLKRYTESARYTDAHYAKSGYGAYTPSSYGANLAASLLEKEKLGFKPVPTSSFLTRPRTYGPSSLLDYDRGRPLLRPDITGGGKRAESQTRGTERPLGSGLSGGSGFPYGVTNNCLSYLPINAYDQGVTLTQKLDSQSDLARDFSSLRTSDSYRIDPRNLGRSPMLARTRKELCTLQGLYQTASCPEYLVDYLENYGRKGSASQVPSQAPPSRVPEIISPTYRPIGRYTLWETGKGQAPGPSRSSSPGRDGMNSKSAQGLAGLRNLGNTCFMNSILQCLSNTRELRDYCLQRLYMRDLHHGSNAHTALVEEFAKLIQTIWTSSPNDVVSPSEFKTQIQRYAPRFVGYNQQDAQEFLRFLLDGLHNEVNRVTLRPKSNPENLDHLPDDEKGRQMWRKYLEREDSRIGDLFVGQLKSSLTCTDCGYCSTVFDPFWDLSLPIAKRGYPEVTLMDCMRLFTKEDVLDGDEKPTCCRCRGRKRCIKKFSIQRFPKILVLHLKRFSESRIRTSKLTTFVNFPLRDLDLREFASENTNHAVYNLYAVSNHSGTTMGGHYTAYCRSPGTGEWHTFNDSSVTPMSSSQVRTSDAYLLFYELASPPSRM

Structure (SMILES)	activity, negative = inhibition
COC(=O)C1=CCCN(C)C1	-0.332% (inactive)
COc1ccc(C(=O)N2CCCC2=O)cc1	-2.03% (inactive)
O=C(O)c1nn(Cc2ccc(Cl)cc2Cl)c2ccccc12	-0.448% (inactive)
NC(=O)CN1CCCC1=O	2.38% (inactive)

target: DNA polymerase III PolC-type (Bacillus subtilis (strain 168)) (UniProt P13267); test: qHTS Validation Assay for the Inhibitors of DNA Replication in Gram-Positive Bacteria (AID 485295); settings: Gram-positive bacterial DNA replication assay; series mostly up to 57.1 µM; activity change, negative = inhibition: at the top concentration;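 also: reconstituted holoenzyme with PolC plus beta clamp SSB and primase; PicoGreen fluorescence of double-stranded DNA made on primed circular M13 template; 0% = DMSO wells and -100% = EDTA-quenched background wells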
Outline: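 Primed replication of single-stranded M13Gori by a four-protein B. subtilis holoenzyme is measured at room temperature. Double-stranded product is quantified by PicoGreen fluorescence after an EDTA stop; inhibition is scaled between DMSO and EDTA controls.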

DNA polymerase III PolC-type (Bacillus subtilis (strain 168)), sequence (P13267 whole entry, looked up): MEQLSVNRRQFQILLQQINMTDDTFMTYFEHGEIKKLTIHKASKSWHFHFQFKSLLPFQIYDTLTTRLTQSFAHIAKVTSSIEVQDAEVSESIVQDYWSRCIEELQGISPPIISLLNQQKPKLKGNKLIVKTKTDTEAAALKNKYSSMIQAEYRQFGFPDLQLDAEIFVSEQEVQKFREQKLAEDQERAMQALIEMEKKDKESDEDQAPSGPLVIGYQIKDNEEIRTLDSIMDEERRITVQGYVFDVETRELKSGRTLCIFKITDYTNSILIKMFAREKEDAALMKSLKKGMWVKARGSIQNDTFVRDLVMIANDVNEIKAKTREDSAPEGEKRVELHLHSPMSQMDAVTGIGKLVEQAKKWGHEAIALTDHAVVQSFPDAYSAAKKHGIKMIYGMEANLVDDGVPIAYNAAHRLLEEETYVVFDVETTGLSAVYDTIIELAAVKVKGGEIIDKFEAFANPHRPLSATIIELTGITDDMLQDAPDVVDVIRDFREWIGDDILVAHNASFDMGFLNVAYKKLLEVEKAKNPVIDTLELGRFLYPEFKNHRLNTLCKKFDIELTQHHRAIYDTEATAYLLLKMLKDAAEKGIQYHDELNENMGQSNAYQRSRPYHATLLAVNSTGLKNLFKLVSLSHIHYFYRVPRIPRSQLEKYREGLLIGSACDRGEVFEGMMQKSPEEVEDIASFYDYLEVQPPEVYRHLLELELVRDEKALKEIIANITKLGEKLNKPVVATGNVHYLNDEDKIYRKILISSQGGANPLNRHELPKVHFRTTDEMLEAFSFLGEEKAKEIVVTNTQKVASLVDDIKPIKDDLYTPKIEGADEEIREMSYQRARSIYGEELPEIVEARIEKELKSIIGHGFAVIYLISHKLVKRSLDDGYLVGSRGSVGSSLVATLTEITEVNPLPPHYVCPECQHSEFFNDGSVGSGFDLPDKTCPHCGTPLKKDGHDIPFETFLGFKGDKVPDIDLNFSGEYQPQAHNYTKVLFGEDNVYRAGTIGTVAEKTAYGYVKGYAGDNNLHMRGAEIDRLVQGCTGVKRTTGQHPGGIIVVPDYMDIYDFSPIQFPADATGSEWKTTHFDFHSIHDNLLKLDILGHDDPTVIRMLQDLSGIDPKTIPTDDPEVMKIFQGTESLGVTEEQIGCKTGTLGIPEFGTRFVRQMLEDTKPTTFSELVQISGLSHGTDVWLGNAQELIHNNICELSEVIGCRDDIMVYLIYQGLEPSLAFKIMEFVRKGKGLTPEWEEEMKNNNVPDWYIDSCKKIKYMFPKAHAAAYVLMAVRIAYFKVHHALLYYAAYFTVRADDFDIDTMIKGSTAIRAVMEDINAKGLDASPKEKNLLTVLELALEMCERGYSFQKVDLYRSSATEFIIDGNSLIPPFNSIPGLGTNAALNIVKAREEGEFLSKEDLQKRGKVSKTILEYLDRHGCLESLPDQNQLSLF

Structure (SMILES)	activity change, negative = inhibition
C[N+](C)(C)CCCCCCCCCC[N+](C)(C)C	4.41% (inactive)
COC(=O)C1=CCCN(C)C1	7.58% (inactive)
COc1ccc(C(=O)N2CCCC2=O)cc1	6.47% (inactive)
O=C(O)c1nn(Cc2ccc(Cl)cc2Cl)c2ccccc12	-1.17% (inactive)
NC(=O)CN1CCCC1=O	0.626% (inactive)
